Out of some 2,300 compounds screened, about 1,400 (61%) were called active. Inconclusive results (about 29%) are left out. So high a share suggests a set chosen from earlier hits. The list shows a part of the results. A number with no mark means an inactive call. The call rests on the fitted dose curve; in most records, active means well fitted inhibition curve with a large enough effect; inconclusive means small, poorly fitted or top-dose-only effect, or effect the other way; inactive means no such curve, though single readings can be large or run the other way. Square brackets hold non-standard residues; d marks the D form. Peptide text beside a SMILES is read from it. * marks the point of attachment. ξ: configuration not given here. ξF = NC(Cc1ccccc1)C(=O)O; Cbz = O=C(OCc1ccccc1)*
assay: Confirmation screen for delayed death inhibitors of the malarial parasite plastid, 96 hour incubation; further: nearly all actives have a fitted effect of over 60% in size; settings: P. falciparum luciferase growth in erythrocytes; series mostly up to 28.7 µM; activity change, negative = inhibition: at the top concentration
Procedure, shortened: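 Two-generation (96 h, 37 C) exposure of P. falciparum carrying an integrated firefly luciferase reporter in erythrocytes, 0.1% parasitemia and 2% hematocrit final, Albumax-supplemented RPMI. Luminescence decrease measures growth inhibition.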
On the % scale 0 is the no-effect control and ±100 the full control effect; potency means the concentration at half of the fitted maximal effect.

Row | SMILES | Potency | activity change, negative = inhibition [%]
1 | CCC[C@H]1C[C@H](C(=O)N[C@@H]([C@H]2O[C@@H](SC)[C@@H](O)[C@@H](O)[C@@H]2O)[C@H](C)Cl)N(C)C1 | 0.199 µM (active) | –
2 | CCc1nc(SCC(=O)Nc2ccc(N(C)C)cc2)n[nH]1 | 2.82 µM (active) | –
3 | COc1ccc(C(=O)/C=C/c2ccc(OC)c(O)c2)c(F)c1 | 11.2 µM (active) | –
4 | CC(C)[C@H](NC(=O)[C@@H]1Cc2c([nH]c3ccccc23)C2c3ccccc3C(=O)N21)C(=O)N1CCC[C@@H]1C(=O)O (some centres not stated) | 14.1 µM (active) | –
5 | O=c1[nH]c(C2CCN(S(=O)(=O)c3cccc([N+](=O)[O-])c3)CC2)nc2c1nnn2Cc1ccccc1 | 8.91 µM (active) | –
6 | CCOC(=O)CNC(=O)C(Cc1ccccc1)NC(=O)OCc1ccccc1 (configuration not stated) (Cbz-[ξF]-Gly-OEt) | – | -6.51
7 | O=C(CCl)Nc1cccc(Oc2cnccn2)c1 | 3.55 µM (active) | –
8 | Cc1ccc(OCC(=O)Nn2cnnc2)c(Br)c1 | – | 8
9 | CCOc1ccc(CNC(=O)c2cc3oc4ccccc4c3n2C)cc1 | – | 12.8
10 | O=S(=O)(c1ccc(OCC(O)CN2CCN(c3ccc(F)cc3)CC2)cc1)N1CCOCC1 (configuration not stated) | 12.6 µM (active) | –
11 | CCOc1ccccc1CN1CCN(Cc2ccc3cccc(OC)c3n2)CC1CCO (configuration not stated) | 12.6 µM (active) | –
12 | Cc1ccc(C2C3=C(CC(C)(C)CC3=O)N=C3c4ccccc4C(=O)C32)cc1 (configuration not stated) | 7.08 µM (active) | –
13 | CCCN1CCC(NC(=O)CC2C(=O)NCCN2Cc2cccc(OC)c2)CC1 (configuration not stated) | – | -2.53
14 | O=C(CC1Sc2ccccc2NC1=O)OCc1cc(=O)oc2cc(O)ccc12 (configuration not stated) | 7.08 µM (active) | –
15 | COc1ccc(OC)c(CNC(=O)c2ccc(C)c(NC(=O)C3=C(C)OCCS3)c2)c1 | 10 µM (active) | –
16 | Cc1noc(C)c1C(=O)Nc1nc(-c2ccc(F)cc2)cs1 | – | 8.57
17 | CCCCCNc1nc2sc3c(c2c(=O)n1-c1cccc(Cl)c1)CCN(C)C3 | 2.24 µM (active) | –
18 | CCOC(=O)NC(=O)COC(=O)c1ccc(O)cc1 | – | 13.7
19 | CC(C)(C)OC(=O)[C@H]1[C@H](c2ccc([N+](=O)[O-])cc2)C2(C(=O)c3ccccc3C2=O)C2c3ccccc3C=NN21 (some centres not stated) | 5.01 µM (active) | –
20 | O=C(COc1ccc(Br)cc1)Nc1cc(S(=O)(=O)N2CCCCC2)ccc1N1CCCCC1 | 3.98 µM (active) | –
21 | COc1cccc(/C=C2\SC(=S)N(CCC(=O)N3CCCCC3CCO)C2=O)c1 (configuration not stated) | 6.31 µM (active) | –

Row | SMILES | Potency | activity change, negative = inhibition [%]
22 | COc1cc(/C=C/C(=O)c2ccc(O)cc2)ccc1OCC#N | 10 µM (active) | –
23 | Cc1oc(=O)c(NC(=O)c2ccc(Cl)cc2)cc1C(=O)c1ccccc1 | – | -6.13
24 | CO[C@@H]1[C@@H](OC2OC(C)C(OC3CC(C)(O)C(OC(=O)CC(C)C)C(C)O3)C(N(C)C)C2O)[C@@H](CC=O)C[C@@H](C)C(=O)/C=C\C2O[C@H]2C[C@@H](C)OC(=O)C[C@H]1OC(C)=O (some centres not stated) | 1.78 µM (active) | –
25 | COc1ccc(Cc2nc3ccc(C(=O)NCCc4ccccn4)cc3o2)cc1OC | 11.2 µM (active) | –
26 | N=C(N)c1ccc(/C=C/c2ccc(C(=N)N)cc2O)cc1 | 0.251 µM (active) | –
27 | O=C(/C=C/c1ccccc1O)c1ccco1 | – | -31.2
28 | Cc1c(/C=N/NC(=O)c2cccs2)c2ccccc2n1Cc1ccccc1Cl | 3.16 µM (active) | –
29 | COc1ccc(Cl)cc1/C=C/c1ccc2cccc(O)c2n1 | 5.62 µM (active) | –
30 | O=C(Nc1ccccc1SCC1CSc2nc3ccccc3c(=O)n21)c1ccccc1 (configuration not stated) | 12.6 µM (active) | –
31 | Cc1c(C(=O)C(=O)N2CCCc3ccccc32)c2ccccc2n1C | 12.6 µM (active) | –
32 | CCN(CC)Cc1cc2[nH]c3c4ccc(Cl)cc4ncc3c2cc1OC | 0.199 µM (active) | –
33 | CC(C)C[C@@H](NC(=O)[C@H](Cc1ccccc1)NC(=O)c1cnccn1)B(O)O | 0.178 µM (active) | –
34 | COc1ccc(-n2c(C)cc(C(=O)Cn3c(NCCO)nc4ccccc43)c2C)cc1 | 10 µM (active) | –
35 | CC(C)c1[nH]nc2c1C(C1C=CCCC1)C(C#N)=C(N)O2 (configuration not stated) | 14.1 µM (active) | –
36 | CCOC(=O)C1CCN(c2c(NCc3ccc(C(=O)NCCC(C)C)cc3)c(=O)c2=O)CC1 | 1.12 µM (active) | –
37 | CC(=O)/C=C1/C(=O)Nc2ccccc21 | 12.6 µM (active) | –
38 | O=C(c1cccs1)N1CCCN(c2ncnc3scc(-c4ccccc4)c23)CC1 | 12.6 µM (active) | –
39 | O=C(CSc1nnc(NC(=O)c2ccccc2[N+](=O)[O-])s1)NCC1CCCO1 (configuration not stated) | 14.1 µM (active) | –
40 | CCOc1ccc(-c2cc(C(=O)N/N=C(\C)c3cccnc3)c3ccccc3n2)c(OCC)c1 | 14.1 µM (active) | –
41 | Cc1ccc(Nc2cc(C)c3ccc(O)cc3n2)cc1C | 0.126 µM (active) | –
42 | COc1ccc(OC)c(/C=C/c2c([N+](=O)[O-])c(=O)n(C)c(=O)n2C)c1 | 12.6 µM (active) | –

— PubChem BioAssay AID504848 (National Center for Advancing Translational Sciences (NCATS), 2011)
